Rows were chosen to be rich in hits. Some 10% of all compounds tested hit in one or more screens of this group.
GPT2 inh: Primary qHTS assay for inhibitors of Glutamate pyruvate transaminase 2 (GPT2); Recombinant GPT2, coupled pyruvate oxidase/HRP Amplex Red fluorescence; Potency, µM (top dose mostly 57.7 µM), actives largely listed as inhibitors; 100,000 compounds, 0.25% hits; AID 1671188, 2021; also: nearly all actives have a fitted effect of over 60% in size
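Inhibition is scored from Amplex Red fluorescence generated when pyruvate oxidase and HRP act on pyruvate released by GPT2. Reactions contain 10ng/uL enzyme, 250uM a-KG and 2mM L-alanine and run 30 min at room temperature.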
NIH3T3 tox: Cytotoxic Profiling in NIH 3T3 Cell Line of Diverse Libraries Using Quantitative High-Throughput Screening; 94,000 compounds, 4.3% hits; AID 1345082, 2018; NIH 3T3 viability, CellTiter-Glo ATP luminescence, 48-72 h; Potency, µM (series often up to 96.7 µM), actives largely listed as inhibitors; also: nearly all actives have a fitted effect of over 55% in size
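Cytotoxicity was measured by CellTiter-Glo ATP luminescence after 48 or 72 h compound exposure at 37 °C. Mouse NIH 3T3 fibroblasts were seeded at 400 cells/well and dosed by 23 nL pin transfer.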
Luciferase inh: Firefly luciferase inhibition profiling of diverse chemical library using quantitative high-throughput screening | 76,000 compounds, 2.5% hits | AID 1347043, 2019 | purified P. pyralis luciferase, luminescence, biochemical | Potency, µM (highest dose often 115 µM), hits mostly inhibitors; also: nearly all actives have a fitted effect of over 65% in size
Target sequence (P08659 whole entry, looked up): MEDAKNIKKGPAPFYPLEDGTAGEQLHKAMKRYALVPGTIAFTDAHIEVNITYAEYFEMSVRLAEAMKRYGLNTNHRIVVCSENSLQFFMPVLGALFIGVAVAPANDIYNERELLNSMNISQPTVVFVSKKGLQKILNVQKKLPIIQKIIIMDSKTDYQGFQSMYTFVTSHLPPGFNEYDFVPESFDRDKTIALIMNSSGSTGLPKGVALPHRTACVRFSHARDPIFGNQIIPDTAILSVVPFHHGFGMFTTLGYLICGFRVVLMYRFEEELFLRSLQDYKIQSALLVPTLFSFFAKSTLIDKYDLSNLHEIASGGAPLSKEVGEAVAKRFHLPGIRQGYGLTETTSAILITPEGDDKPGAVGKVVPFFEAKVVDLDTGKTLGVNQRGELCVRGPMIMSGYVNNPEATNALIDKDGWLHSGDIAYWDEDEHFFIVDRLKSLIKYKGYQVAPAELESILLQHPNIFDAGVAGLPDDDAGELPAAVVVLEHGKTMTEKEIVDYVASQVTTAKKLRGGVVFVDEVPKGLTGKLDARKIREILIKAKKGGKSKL
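Luminescence read by CCD imager after adding enzyme (10nM final) to wells holding compound, titrated in qHTS. Substrates 10uM each D-luciferin and ATP; buffer 50mM Tris acetate pH 7.5, 10mM Mg acetate, Tween-20, BSA.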
HEK cytotox: Cytotoxic Profiling in HEK 293 Cell Line of Diverse Libraries Using Quantitative High-Throughput Screening. HEK 293 viability, ATP luminescence (CellTiter-Glo), 48-72 h. Potency, µM (titrated, usually from 115 µM), usual class: inhibitors. 94,000 compounds, 6.6% hits; also: nearly all actives have a fitted effect of over 60% in size
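Cells seeded first (HEK 293, 250 cells/well), then compound added by pintool. Incubation ran 48 or 72 hr at 37 degree Celsius. CellTiter-Glo was added and luminescence imaged after 10 min at room temperature.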
hNpr1 antagonist: Natriuretic polypeptide receptor (hNpr1) antagonism - Primary qHTS | Atrial natriuretic peptide receptor 1 (Homo sapiens), P16066 | HEK293 hNpr1 GloSensor cGMP, ANP-stimulated luminescence | Potency, µM (doses to about 46.3 µM), usual class: inhibitors | 76,000 compounds, 1.6% hits; calls by dose curve; also: nearly all actives have a fitted effect of over 60% in size
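HEK293 cells stably expressing human Npr1 and cGMP GloSensor pGS-40F, loaded 2 h with 2% GloSensor reagent, given compound 30 min at room temperature. Luminescence read before and 20 min after 0.1 nM hNppA.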
NPR1 antag cnf: Natriuretic polypeptide receptor (hNpr1) antagonism - Confirmation. shares compounds with hNpr1 antagonist. HEK293 hNpr1 cGMP GloSensor luminescence, ANP-stimulated. Potency, µM (top dose mostly 57.6 µM), usual class: inhibitors. 1,400 compounds, 76% hits; calls by dose curve; also: nearly all actives have a fitted effect of over 70% in size
Npr2 selectivity: Natriuretic polypeptide receptor (hNpr2) antagonism - Subtype selectivity assay | shares compounds with hNpr1 antagonist | HEK293 hNpr2 GloSensor cGMP luminescence, CNP-stimulated | Potency, µM (doses to about 57.6 µM), most hits filed as inhibitors | 1,400 compounds, 67% hits; calls by dose curve; also: nearly all actives have a fitted effect of over 70% in size
FLuc counter: Natriuretic polypeptide receptor (hNpr1) antagonism - Confirmation firefly luciferase (FLuc) inhibition counterscreen. shares compounds with hNpr1 antagonist. purified FLuc enzyme, luminescence, Km substrate. Potency, µM (highest dose often 57.6 µM), usual class: inhibitors. 1,400 compounds, 0.7% hits. AID 1347047, 2019
GloSensor ctrl: Natriuretic polypeptide receptor (hNpr1) antagonism - Counterscreen GloSensor control cell line; shares compounds with hNpr1 antagonist; HEK293 GloSensor cGMP, SNP-stimulated, luminescence; Potency, µM (series often up to 57.6 µM), most hits filed as inhibitors; 1,400 compounds, 69% hits; AID 1347051, 2019; calls by dose curve; also: nearly all actives have a fitted effect of over 70% in size
Large screens that a line does not name were inactive (follow-up assays come after a bar, where shown). Unless noted, calls follow the shape of the dose curve; as a rule, active = well fitted curve in the direction sought with a large enough effect; inconclusive = small, poorly fitted or top-dose-only effect, or another doubt; inactive = no such curve, though single readings can be large; an effect the other way counts as inactive or inconclusive.

COc1ccc(CN2C=C(C(=O)OCc3nc(-c4cccc(OC)c4)no3)C(C)=NS2(=O)=O)cc1	NIH3T3 tox inconclusive, hNpr1 antagonist inconclusive | NPR1 antag cnf inconclusive | Npr2 selectivity inactive | FLuc counter inactive | GloSensor ctrl inconclusive
CN(Cc1ccc(F)cc1)c1ccc2ncc(Nc3ccnc(N4CCOCC4)c3)n2n1	NIH3T3 tox inconclusive, HEK cytotox inconclusive, hNpr1 antagonist 10µM | NPR1 antag cnf 25µM | Npr2 selectivity 15.7µM | FLuc counter inactive | GloSensor ctrl 17.7µM
O=C(c1ccc(F)cc1Cl)N1CCC(n2cc(-c3nc(C4CC4)no3)nn2)C1 (centres undefined)	NIH3T3 tox inconclusive, HEK cytotox inconclusive, hNpr1 antagonist 15.8µM | NPR1 antag cnf 27.3µM | Npr2 selectivity inconclusive | FLuc counter inactive | GloSensor ctrl inconclusive
CN(Cc1ccccc1)C(=O)c1ccc2c(c1)NC(C)(COc1cccnc1)CO2 (centres undefined)	HEK cytotox inconclusive, hNpr1 antagonist 32µM | NPR1 antag cnf 31µM | Npr2 selectivity 31µM | FLuc counter inactive | GloSensor ctrl 22µM
COc1ccc(C(=O)N2CCn3c(nn(-c4ccc(Cl)cc4)c3=O)C2)cc1	none (no result: Luciferase inh, hNpr1 antagonist) | NPR1 antag cnf inconclusive | Npr2 selectivity 22µM | FLuc counter inactive | GloSensor ctrl 27µM
OCC1CN(c2ccncn2)CC12CCN(Cc1cc(F)c(F)c(F)c1)CC2 (centres undefined)	HEK cytotox inconclusive, hNpr1 antagonist inconclusive | NPR1 antag cnf inconclusive | Npr2 selectivity inactive | FLuc counter inactive | GloSensor ctrl inactive
COc1ccc(C2Cn3nnc(C(=O)N4CCN(C(=O)Cc5cccc(F)c5)CC4)c3CO2)cc1 (centres undefined)	HEK cytotox inconclusive, hNpr1 antagonist inconclusive | NPR1 antag cnf 22µM | Npr2 selectivity 24µM | FLuc counter inactive | GloSensor ctrl 19µM
CN1CCN(Cc2ccc(Nc3cnc4ccc(-c5ccccc5)nn34)cc2)CC1	NIH3T3 tox inconclusive, HEK cytotox 25.1µM, hNpr1 antagonist 31.6µM | NPR1 antag cnf 31.4µM | Npr2 selectivity 31.4µM | FLuc counter inactive | GloSensor ctrl 22.2µM
CC(=O)c1cccc(NC(=O)O[C@@H]2CO[C@H]3[C@@H]2OC[C@@H]3NC(=S)NC2CCCCC2)c1	NIH3T3 tox inconclusive, HEK cytotox inconclusive, hNpr1 antagonist 18µM | NPR1 antag cnf 24µM | Npr2 selectivity 24µM | FLuc counter inactive | GloSensor ctrl inconclusive
CC(C)NC(=O)C1Cn2cccc2C(=O)N1C (centres undefined)	none
COc1ccc2nc3n(c2c1)[C@@H](CNCc1ccc2c(c1)OCO2)COC3	GPT2 inh inconclusive, NIH3T3 tox inconclusive, HEK cytotox inconclusive, hNpr1 antagonist 32µM | NPR1 antag cnf 40µM | Npr2 selectivity 40µM | FLuc counter inactive | GloSensor ctrl 40µM
O=C(Nc1ccccc1)N1CCC(N2C(=O)C(OCC3CC3)C23CCCCC3)CC1 (centres undefined)	NIH3T3 tox inconclusive, HEK cytotox inconclusive
